Compounds with a hit are over-represented: about 7.4% of the library has one in this group of screens.
FLuc modulator – qHTS profiling assay for firefly luciferase inhibitor/activator using purifed enzyme and Km concentrations of substrates (counterscreen for miR-21 project) | Potency, µM (titrated, usually from 57.5 µM), inactives show at the top dose activity change, negative = inhibition, actives largely listed as inhibitors | actives 6.9% (n = 360,000) | Luciferin 4-monooxygenase (Photinus pyralis), P08659 | purified FLuc, Km substrates, luminescence inhibition;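 note: plate controls were vehicle for no effect and reference inhibitor for full effect; nearly all actives have a fitted effect of over 55% in size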
Target sequence (P08659 whole entry, looked up): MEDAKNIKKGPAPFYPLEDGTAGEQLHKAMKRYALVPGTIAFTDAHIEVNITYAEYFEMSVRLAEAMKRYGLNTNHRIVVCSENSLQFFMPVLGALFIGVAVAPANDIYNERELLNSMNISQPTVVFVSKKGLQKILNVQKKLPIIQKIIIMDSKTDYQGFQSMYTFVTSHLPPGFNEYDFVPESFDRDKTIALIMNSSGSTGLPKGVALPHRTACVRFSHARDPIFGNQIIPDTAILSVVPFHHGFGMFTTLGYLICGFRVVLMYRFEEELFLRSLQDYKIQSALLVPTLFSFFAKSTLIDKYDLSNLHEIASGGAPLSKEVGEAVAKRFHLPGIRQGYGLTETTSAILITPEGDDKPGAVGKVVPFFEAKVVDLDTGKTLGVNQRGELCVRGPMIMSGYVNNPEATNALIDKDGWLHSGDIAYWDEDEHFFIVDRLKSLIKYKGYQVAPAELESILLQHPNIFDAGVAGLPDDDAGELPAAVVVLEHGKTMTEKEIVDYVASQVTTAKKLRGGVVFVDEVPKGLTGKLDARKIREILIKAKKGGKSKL
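Biochemical qHTS of compounds, final roughly 60 µM downward over six points, against 10 nM purified firefly luciferase using Km concentrations of substrates (10 uM D-luciferin, 10 uM ATP) in Tris acetate pH 7.5 buffer; luminescence output.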
NPC1 prom act – qHTS Assay for NPC1 Promoter Activators | Huh7 NPC1 promoter luciferase reporter, 24 h | Potency, µM (highest dose often 9.22 µM), for the others: top-dose activation, usual class: activators | actives 2.4% (n = 320,000); note: % of control where 0% means no effect; nearly all actives have a fitted effect of over 60% in size
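Luminescence from an NPC1 promoter-driven luciferase reporter in stably transfected Huh7 cells was measured after 24 h compound treatment at 37 °C, followed by 10 min ambient incubation with luciferase detection reagent.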
ELG1 genotox – qHTS screen for small molecules that induce genotoxicity in human embryonic kidney (HEK293T) cells expressing luciferase-tagged ELG1; HEK293T ELG1-luciferase reporter, luminescence, 16 h; Potency, µM (top dose mostly 46 µM), for inactives: at the highest dose activity change, positive = activation, most hits filed as activators; actives 1.3% (n = 330,000); AID 504466, 2011; note: % of control where 0% means no effect; nearly all actives have a fitted effect of over 60% in size
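ELG1-luciferase HEK293T cells, 2,000/well; compound pinned in; 16 hr, 37 °C, 5% CO2; ONE-Glo, 30 min RT; luminescence on CCD imager.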
SMN2 splice up – qHTS Assay for Enhancers of SMN2 Splice Variant Expression. HEK293 SMN2-luciferase splicing reporter, luminescence, 30-36 h. Potency, µM (highest dose often 46.1 µM), for inactives: top-dose activity change, positive = activation, usual class: activators. actives 2.8% (n = 210,000); note: % of control where 0% means no effect; nearly all actives have a fitted effect of over 55% in size
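HEK293 cells carry an SMN2 minigene-luciferase reporter in which exon 7 inclusion puts luciferase in frame. Cells were seeded at 2000 cells/well, attached for 10-12 hours, then exposed to compounds for 30-36 hours at 37C before ONE-Glo luminescence.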
Rab9 prom act – qHTS Assay for Rab9 Promoter Activators; Huh7 Rab9 promoter-luciferase reporter, luminescence, 24 h; Potency, µM (doses to about 9.22 µM), inactives show top-dose activation, negative = inhibition, most hits filed as activators; actives 2.8% (n = 320,000); AID 485297, 2010; note: % of control where 0% means no effect; nearly all actives have a fitted effect of over 60% in size
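Huh7 reporter line, Rab9 promoter upstream of luciferase. Compound exposure 24 h at 37 °C in reduced-serum medium with 10% FBS. Read-out: luminescence.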
Numbers without * were called inactive; ? = inconclusive; . = no result given; [ ] = dose if it differs, or a comment. Calls come from the whole dose curve; as a rule, active = well fitted curve in the direction sought with a large enough effect; inconclusive = small, poorly fitted or top-dose-only effect, or another doubt; inactive = no such curve, though single readings can be large; an effect the other way counts as inactive or inconclusive. Potency is the fitted concentration of half-maximal effect.

SMILES	FLuc modulator	NPC1 prom act	ELG1 genotox	SMN2 splice up	Rab9 prom act
CCn1c(C)c(C2N3CC4(C)CN2CC(C)(C3)C4=O)c2ccccc21 (stereo not given)	-3%	.	.	0%	.
O=C(CN1C(=O)NC2(CCCCCC2)C1=O)NCc1ccc(Cl)cc1	.	.	0%	.	.
Cc1ccc(-n2c(C)cc(C(=O)COC(=O)C3=NNC(=O)CC3)c2C)cc1	17µM*	-2%	18%	-25%	1%
Cc1ccc(C(=O)NCC(=O)OCc2csc(-c3ccccc3)n2)cc1	?	13%	?	?	-7%
O=C(COc1cccc(F)c1)NNC(=O)Cc1ccc(Br)cc1	.	1%	1%	.	-4%
O=C(OCc1nnc(-c2ccccc2)o1)c1cc(S(=O)(=O)N2CCOCC2)c(Cl)cc1Cl	-2%	-4%	18µM*	?	7%
O=C(c1cccs1)N1CCN(C(=O)c2cn(-c3ccccc3)nc2-c2ccccc2)CC1	.	.	0%	.	.
Cc1ccccc1NC(=O)CCCSc1nc2ccccc2s1	?	0%	2%	1%	0%
Cc1ccc2nc(/C(C#N)=C/c3ccc(-c4ccccc4C(=O)O)o3)[nH]c2c1	4.3µM*	-3%	0%	.	0%
CC1=C(c2ccc(C)c(C)c2)S(=O)(=O)N(Cc2ccc(C(=O)Nc3cc(F)ccc3F)cc2)C1=O	-2%	.	.	.	.
CCOc1nc2cnccc2n(CC(=O)Nc2ccc(C)c(C)c2)c1=O	0%	1%	4%	.	-5%
CCCCC[C@@H]1C=C(C(=O)O)[C@H](c2ccc(Br)cc2)N1S(=O)(=O)c1ccc(C)cc1	.	.	0%	.	.
COc1ccc(-c2cc(C(=O)N3CCN(c4cccc(C)c4C)CC3)c3ccccc3n2)cc1OC	?	-1%	-35%	.	-3%
O=C(COC(=O)CCN=C1NS(=O)(=O)c2ccccc21)NC1CCCCCCC1	-2%	-3%	2%	.	-4%
COc1ccc(NC(=O)c2cc(C)no2)cc1Cl	-14%	9%	16%	.	5%
Cc1ccc(NC(=O)CSc2nc3nccnc3c(=O)n2CCc2c[nH]c3ccccc23)cc1C	-8%	.	.	.	.
COc1ccc(Cl)cc1NC(=O)CN(C)C(=O)Cn1cnc2c1c(=O)n(C)c(=O)n2C	1%	-1%	3%	.	1%
Cc1c(/C(O)=C2/C(=O)C(=O)N(Cc3cccnc3)C2c2ccccn2)cnn1-c1ccccc1 (stereo not given)	15µM*	-5%	?	-19%	-17%
c1ccc(C2=NNC(=NCc3ccc4c(c3)OCO4)SC2)cc1	27µM*	?	13%	.	?
Cc1ccc(N=Nc2c(C)[nH]n(-c3ccccc3)c2=O)cc1Br	-2%	18%	1%	.	18%
Cc1csc(NC(=O)c2nc3nc(C)cc(C)n3n2)n1	21µM*	3.5µM*	?	11µM*	4µM*
COc1ccc(NC(=O)c2cc([N+](=O)[O-])ccc2O)cc1	0.13µM*	0.002µM*	?	.	0.0003µM*
COc1ccc(CCNC(=O)CCn2c(SCC(=O)N3CCCC3)nc3ccccc3c2=O)cc1OC	-4%	-1%	-5%	.	7%
O=C(NCCc1ccccc1)c1ccccc1F	?	0.63µM*	?	.	0.28µM*
O=C(N/N=C/c1ccc[nH]1)c1ccc(Cl)cc1	11µM*	-24%	19%	8%	-3%
SMILES	FLuc modulator	NPC1 prom act	ELG1 genotox	SMN2 splice up	Rab9 prom act
COc1ccc(/C=C/C(=O)CCC(=O)O)cc1	6.7µM*	?	9%	.	2.8µM*
N=c1oc2cc(O)ccc2cc1C(=O)Nc1ccc(Cl)cc1	3µM*	2.2µM*	?	.	3.2µM*
COc1ccc2c(=O)cc(C(F)(F)C(F)(F)F)oc2c1	-3%	4%	0%	.	6%
Cc1cc2oc(C(=O)Nc3sc4c(c3C(=O)NCc3ccco3)CCC4)cc(=O)c2cc1C	1%	.	.	6%	.
O=C(CSc1nccn1Cc1ccco1)Nc1ccccc1F	?	?	?	.	17%
CCOC(=O)CSc1ccc(-c2nc3ccccc3[nH]2)cn1	12µM*	-1%	0%	.	-2%
CCc1ccc(N2CCn3c2nc2c3c(=O)n(Cc3c(F)cccc3Cl)c(=O)n2C)cc1	-1%	.	.	.	.
Cc1cc(Nc2ccccc2)n(-c2nc3ccccc3[nH]2)n1	?	-1%	-2%	6%	-12%
O=C(NCC1CCCO1)c1ccccc1-c1nc(-c2ccccc2F)no1 (stereo not given)	?	3%	1%	.	-3%
CCOC(=O)N1CCN(C(=O)c2cc(COc3c(F)cccc3F)on2)CC1	8.5µM*	2.2µM*	15µM*	.	3.2µM*
Cn1cccc1C(=O)C(=O)Nc1ccc(Cl)cc1	1.9µM*	0.79µM*	?	10µM*	0.5µM*
COc1ccc(CN2CCCN(CC(=O)Nc3cc(C)ccc3C)S2(=O)=O)cc1	2%	.	.	.	.
N#Cc1c(Cl)nsc1NC(=O)c1ccccc1	15µM*	-15%	-2%	-42%	-23%
CCCC(C)NC(=O)c1ccc(F)cc1 (stereo not given)	-13%	13%	24%	1%	11%
Cc1cccc(NC(=O)Cn2c(=O)n(Cc3ccc4c(c3)OCO4)c(=O)c3oc4ccccc4c32)c1C	4%	.	.	.	.
CC(=O)c1ccc(S(=O)(=O)Nc2cccc(-c3ccc(N4CCCC4)nn3)c2)cc1	9.5µM*	.	.	.	.
COc1cccc(-c2cc(C(=O)N3CCN(c4ncccn4)CC3)c3ccccc3n2)c1	?	11%	-13%	35µM*	2%
CC(=O)c1cccc(NC(=O)c2cc(-c3cccs3)on2)c1	0.85µM*	-2%	?	.	1%
O=C1c2ccccc2NC(c2ccc(-c3cccs3)o2)N1O (stereo not given)	12µM*	10%	?	.	1%
CCOc1ccc(C(=O)Nc2ccc3c(c2)OCCO3)cc1[N+](=O)[O-]	?	0%	-13%	-28%	21%
Cc1ccn2cc(-c3ccc4c(c3)NC(=O)CO4)nc2c1	2.4µM*	1.3µM*	?	5.6µM*	0.56µM*
O=C(Nc1ccc(Cl)cn1)c1cccnc1	-11%	-1%	6%	?	-1%
COc1ccc(/C=C/C(=O)Nc2ccc(C)c(S(=O)(=O)N3CCOCC3)c2)cc1	.	.	-11%	.	.
CC(C)(C)C(=O)Nc1ccc(-c2nc3ccccc3s2)cc1	0.015µM*	.	.	.	.
COc1cccc(N2CCN(C(=O)CNC(=O)c3sc4ccccc4c3Cl)CC2)c1	?	-1%	0%	.	1%
Cc1nc2ccccn2c(=O)c1NC(=O)c1ccccc1Cl	7%	.	.	.	.
CCOC(=O)CC1=NN(c2ccccc2)C(=O)/C1=C\c1ccc(N(C)C)cc1	11µM*	-11%	3%	16%[1.84 µM]	-3%
Cc1ccc(S(N)(=O)=O)cc1NC(=O)/C=C/c1ccc2c(c1)OCO2	24µM*	-1%	1%	-5%	3%

Screening data as filed in PubChem.
